EPAC1 antagonist: blocks human EPAC1 exchange factor; O95398; EPAC1 GEF assay, Rap1b-BODIPY-GDP exchange fluorescence; Potency, µM (highest dose often 115 µM), without a hit: at the top dose activity change, negative = inhibition, hits mostly inhibitors; hit rate 0.14% among 360,000;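 note: plate controls were vehicle for no effect and positive control for full effect; nearly all actives have a fitted effect of over 50% in size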
EPAC2 ag: agonists of human EPAC2 (RAPGEF4); Q8WZA2; EPAC2 activation, biochemical qHTS; response scale: 100% = 6.5 mM cAMP response; Potency, µM (highest dose often 154 µM), for the others: at the top dose activation, most hits filed as activators; hit rate 0.079% among 360,000; AID 720711; note: nearly all actives have a fitted effect of over 50% in size
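Exchange assay: 100 nM EPAC2 with 250 nM Rap1B-BODIPY-GDP and 50 uM GDP. Fluorescence (ex 480/em 540 nm) read every 5 min for 30 min at room temperature. Data normalized to 6.5 mM cAMP as agonist control.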
EPAC1 agonist: agonists of human EPAC1; O95398; EPAC1 agonist qHTS, biochemical assay; response scale: 100% = response to 6.5 mM cAMP; Potency, µM (highest dose often 154 µM), inactives show at the top dose activation, usual class: activators; hit rate 0.073% among 360,000; AID 720707; note: nearly all actives have a fitted effect of over 60% in size
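Nucleotide exchange by EPAC1 (100 nM) on Rap1B–BODIPY-GDP (250 nM) in the presence of 50 uM GDP is tracked fluorescently at 480/540 nm over 30 min. Signals are normalized to a 6.5 mM cAMP control.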
EPAC2 antagonist: blocks human EPAC2 exchange factor | Q8WZA2 | EPAC2 GEF exchange of Rap1B-BODIPY-GDP, fluorescence | Potency, µM (top dose mostly 114 µM), without a hit: at the highest dose activity, negative = inhibition, hits mostly inhibitors | hit rate 0.18% among 360,000 | AID 720708; note: % is set by controls: 0 for no effect and ±100 for the full control effect; nearly all actives have a fitted effect of over 45% in size
Rango dissoc inh: inhibition of RanGTP-driven Rango-importin beta dissociation. Potency, µM (series often up to 46.1 µM), inactives show at the highest dose activity change, negative = inhibition. AID 540253. hit rate 0.071% among 340,000. O95149+P62826. Biochemical FRET Rango-importin beta, RanGTP-induced dissociation; calls by dose curve; note: % of control where 0% means no effect; nearly all actives have a fitted effect of over 45% in size
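Compounds preincubate 5 min with complex of recombinant Rango and importin beta in PBS with 1 mM DTT. Ran (0.6 uM) loaded with 2 mM GTP plus 0.2 uM RCC1 starts dissociation; FRET is recorded 45 min later.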
Rango-impB inh: inhibitors of Rango-importin beta complex formation | Q14974 | Rango CFP/YFP FRET sensor + importin beta, 45 min | Potency, µM (top dose mostly 92.2 µM), for the others: top-dose inhibition of complex formation | hit rate 0.031% among 340,000 | AID 540263; calls by dose curve;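 note: 0% = DMSO wells and 100% = buffer wells lacking importin beta; nearly all actives have a fitted effect of over 15% in size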
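FRET biosensor Rango (snurportin 1 IBB between N-terminal EYFP and C-terminal Cerulean), 50 nM in PBS/1 mM DTT/0.02% Tween-20/0.1% BSA, preincubated 5 min RT with compound; 0.125 microM importin beta added, 45 min RT, CFP/YFP FRET ratio read.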
Active calls of the source: *; u = inconclusive; x = not tested or not shown; [ ] = dose if it differs, or a comment. An excerpt weighted towards active compounds, which were near 0.43% of everything screened. Unless noted, calls come from the whole dose curve; as a rule, active = well fitted curve in the direction sought with a large enough effect; inconclusive = small, poorly fitted or top-dose-only effect, or another doubt; inactive = no such curve, though single readings can be large; an effect the other way counts as inactive or inconclusive. Potency is the fitted concentration of half-maximal effect.

SMILES | EPAC1 antagonist | EPAC2 ag | EPAC1 agonist | EPAC2 antagonist | Rango dissoc inh | Rango-impB inh
CCSc1ccc2c(c1)N(CCCN1CCN(C)CC1)c1ccccc1S2 | -17% | 6% | -7% | -10% | 11% | 0%
COc1ccc(OC)c(C(=O)CCCC(=O)c2cc(OC)ccc2OC)c1 | -17% | 22% | 14% | -12% | 2% | 2%
Cc1ccc(C(NC(=O)C2CCN(CCOc3ccc(Cl)cc3)CC2)c2ccccn2)cc1 (stereo not given) | -3% | 9% | -4% | 10% | x | x
O=C1NC(=S)SC1=Cc1cc(Br)ccc1O | 56µM* | 10% | -12% | 79µM* | 19% | 10%
CC(C)(C)NC(=O)C(=O)N/N=C/c1ccc(F)cc1 | 4% | -4% | 6% | 1% | 9% | -1%
Cc1sc2nc(SCC(=O)N(C)Cc3ccccc3)n(-c3ccccc3)c(=O)c2c1C | -3% | 2% | 9% | 2% | 11% | 1%
CCOC(=O)c1cc(-c2ccc(/C=C3/C(=O)N(c4ccc(C(=O)O)cc4)N=C3C)o2)ccc1Cl | 35µM* | 2% | 7% | 3% | 9% | -5%
CC1=NOC(=O)/C1=C\c1ccc(-c2cc(Cl)ccc2Cl)o1 | -12% | 1% | 3% | 79µM* | 14% | u
O=C1NC(=S)S/C1=C\c1ccc2ccccc2c1 | -14% | -4% | -6% | u | -9% | 2%
COc1ccc(CCNC(=O)C2CCN(Cc3nc(-c4ccccc4C)oc3C)CC2)cc1OC | 9% | 1% | 1% | 7% | -6% | -2%
CN(C)c1nc(OCCNC(=O)Nc2ccccc2)nc(N(C)C)n1 | 9% | 10µM* | -6% | 0% | 20% | 0%
O=C(CN1C(=O)N/C(=C\c2ccccc2OCc2ccc(C(=O)O)cc2)C1=O)Nc1ccccc1F | 35µM* | 9% | 0% | 1% | -7% | u
Cn1cc(C2=C(c3ccc(Cl)cc3Cl)C(=O)NC2=O)c2ccccc21 | u | 100µM* | -47% | 15% | u | u
CC1(C(=O)Nc2ccc(F)c(Cl)c2)Cc2c(-c3ccccc3)ccnc2O1 (stereo not given) | -4% | 4% | 2% | -11% | x | x
Cc1cccc(CN2C(=O)N/C(=C/c3cc(C)n(-c4cc(C)ccn4)c3C)C2=O)c1 | u | 8% | 7% | -2% | 13µM*[inhibitor] | u
C/C(C/C(C)=C1/SC(=S)NC1=O)=C1\SC(=S)NC1=O | 20µM* | 14% | -3% | u | -10% | 0%
CN(C)c1ccc(C(=O)/C=C/c2ccccc2)cc1 | 22% | -42% | -80% | 26% | -15% | u
Cc1ccc(Oc2cc(NC(=O)CCCn3nc([N+](=O)[O-])cc3C)cc([N+](=O)[O-])c2)cc1 | -11% | 8% | 0% | -15% | 2% | u
CCN(CC)c1nc2ccccc2nc1C(C#N)C(=O)NCCc1ccccc1 (stereo not given) | -8% | -133% | 14% | 32µM* | u | u
O=C(c1ccco1)N1N=C2CCCCCC2C1(O)C(F)(F)F (stereo not given) | 6% | 3% | 9% | 79µM* | -6% | -3%
O=C(CN1CCOCC1)NN=C1CCCCCCCCCCC1 | 4% | 4% | 1% | 18% | -12% | 0%
C/C(N)=C(/C#N)C(=O)COC(=O)C(NS(=O)(=O)c1ccc(Cl)cc1)C(C)O (stereo not given) | -2% | 7% | 9% | -6% | -1% | 0%
CC(C)CC1C(=O)N(Cc2cn(CCC3OCCCO3)nn2)CCS(=O)(=O)N1Cc1ccc(-c2ccc(F)cc2)cc1 (stereo not given) | -7% | 0% | 1% | 22µM* | x | x
Nc1ccc(-c2c3ccc(=O)cc-3oc3cc(O)ccc23)c(C(=O)O)c1 | 160% | 126µM* | 100µM* | 199% | u | u
CNC(=O)c1c(NC(=O)c2ccco2)sc2c1CCC2 | 16% | 4% | -6% | 5% | -23% | u
SMILES | EPAC1 antagonist | EPAC2 ag | EPAC1 agonist | EPAC2 antagonist | Rango dissoc inh | Rango-impB inh
O=[N+]([O-])c1ccc(C=NNc2ccc(S(=O)(=O)O)cc2)cc1 | -13% | -1% | -4% | 20µM* | -3% | 7%
CC1(C)c2ccccc2N(CC(N)=O)C12C=Cc1ccccc1O2 (stereo not given) | -18% | -1% | -8% | 18µM* | 34% | -1%
COc1ccc(CCNC(=O)COc2ccc(S(=O)(=O)N3CCOCC3)cc2)cc1OC | 4% | 4% | -6% | 3% | -2% | 4%
COc1ccccc1/C=N/NC(=O)c1ccc(CN2C(=O)c3cccc4cccc2c34)cc1 | -13% | 5% | 12% | 2% | -29% | u
O=C(N/N=C/c1ccc(Sc2ccccn2)o1)c1cc2ccccc2cc1O | 56µM* | 1% | 1% | 1% | -14% | 1%
N#CC(C(=O)NCc1ccco1)c1nc2ccccc2nc1N1CCOCC1 (stereo not given) | 79µM* | 16% | -33% | u | u | u
Cc1ccccc1C(=O)N1CCN(c2ccc(NC(=S)NC(=O)c3cccs3)cc2)CC1 | u | 7% | 3% | 5% | 13% | 0%
COc1cccc2c1C(=O)c1c(O)c3c(c(O)c1C2=O)CC(O)(C(C)=O)CC3OC1CC(N(C)C)C(O)C(C)O1 (stereo not given) | 28% | 9% | 89µM* | 21% | 1% | 16%
O=C(CSc1nnc(-c2ccco2)o1)NC1CC2CCC1C2 (stereo not given) | -4% | 10% | -4% | -8% | 5% | 5%
CCn1cc(C(=O)N2CCCc3ccccc32)c2cc(OC)c(OC)cc2c1=O | -2% | 8% | 9% | -3% | 2% | 1%
CCN(C(=O)Nc1ccccc1OC)c1c(N)n(Cc2ccccc2)c(=O)[nH]c1=O | 7% | 0%[15.6 µM] | 6% | 8% | 0% | 1%
CCOC(=O)c1sc(=S)n(-c2ccc(OC)cc2)c1C | -26% | 2% | 1% | -13% | -14% | 2%
CN1CCN(CCCN2c3ccccc3Sc3ccc(Cl)cc32)CC1 | -28% | 1% | -9% | 13µM* | 11% | 15%

Bioassay records (PubChem BioAssay)
